Results published in PubChem BioAssay (NCATS).
Records with an inconclusive call do not appear. The source made the active and inactive calls. Unless noted, calls come from the whole dose curve.

Tests used:
[1] = qHTS for Inhibitors of the Functional Ribonucleoprotein Complex (vRNP) of Lassa (LASV) Arenavirus: LASV Primary Screen - GLuc reporter signal (AID 1347082; calls by dose curve; tested in HEK293 reporter line; note: nearly all actives have a fitted effect of over 60% in size)
[2] = qHTS for Inhibitors of the Functional Ribonucleoprotein Complex (vRNP) of Lassa (LASV) Arenavirus: Viability assay - alamar blue signal for LASV Primary Screen (AID 1347083; calls by dose curve; tested in HEK293 reporter line; note: nearly all actives have a fitted effect of over 80% in size)
[3] = qHTS for Inhibitors of the Functional Ribonucleoprotein Complex (vRNP) of Lymphocytic Choriomeningitis Arenaviruses (LCMV): Viability assay - alamar blue signal for LCMV Primary Screen (AID 1347085; calls by dose curve; tested in HEK293 reporter line; note: nearly all actives have a fitted effect of over 80% in size)
[4] = target: Nucleoprotein (Lymphocytic choriomeningitis virus (strain Armstrong)) (UniProt P09992); test: qHTS for Inhibitors of the Functional Ribonucleoprotein Complex (vRNP) of Lymphocytic Choriomeningitis Arenaviruses (LCMV): LCMV Primary Screen - GLuc reporter signal (AID 1347086); note: nearly all actives have a fitted effect of over 70% in size
Sequence of Nucleoprotein (Lymphocytic choriomeningitis virus (strain Armstrong)) (P09992 whole entry, looked up): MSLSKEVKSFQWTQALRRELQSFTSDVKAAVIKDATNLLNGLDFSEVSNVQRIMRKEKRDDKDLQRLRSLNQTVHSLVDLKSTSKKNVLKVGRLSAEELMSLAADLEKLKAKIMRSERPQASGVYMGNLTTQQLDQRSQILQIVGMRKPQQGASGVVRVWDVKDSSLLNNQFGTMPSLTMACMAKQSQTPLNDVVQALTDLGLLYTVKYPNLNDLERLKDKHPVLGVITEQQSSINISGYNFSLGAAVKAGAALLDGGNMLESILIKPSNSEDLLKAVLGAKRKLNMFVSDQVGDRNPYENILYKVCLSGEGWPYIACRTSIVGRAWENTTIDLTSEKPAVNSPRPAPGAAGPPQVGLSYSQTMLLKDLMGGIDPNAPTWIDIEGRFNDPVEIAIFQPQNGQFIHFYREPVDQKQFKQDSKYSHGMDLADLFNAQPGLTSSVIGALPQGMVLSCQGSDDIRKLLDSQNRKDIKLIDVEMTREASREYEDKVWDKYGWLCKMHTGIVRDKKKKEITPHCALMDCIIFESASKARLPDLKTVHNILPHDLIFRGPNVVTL
% is set by controls: 0 for no effect and ±100 for the full control effect.
Note: series mostly up to about 57 µM.

CC(=O)Oc1cc(C(C)C)c(OCCN(C)C)cc1C
inactive: Potency [1] | Potency [2] | Potency [3] | Potency [4]

NC[C@H]1O[C@H](O[C@H]2[C@H](O[C@@H]3O[C@H](CO)[C@@H](O)[C@H]3O)C(O)[C@H](N)C[C@@H]2N)[C@H](N)[C@@H](O)[C@@H]1O (some centres not stated)
inactive: activity change, negative = inhibition [1] -1.42% [at 11.5 µM] | activity change, negative = reduced viability [2] -0.396% [at 11.5 µM] | activity change, negative = lower viability [3] -0.301% [at 11.5 µM] | activity change, negative = inhibition [4] 40.8% [at 11.5 µM]

NC1CCN(c2cccc(Cl)n2)CC1
inactive: Potency [1] | Potency [2] | Potency [3] | Potency [4]

Cc1cc(O)cc(C)c1Cl
inactive: Potency [1] | Potency [2] | Potency [3] | Potency [4]

COc1ccc(C(=O)c2ccccc2O)c(O)c1
inactive: Potency [1] | Potency [2] | Potency [3] | Potency [4]

CCN1CC(CCN2CCOCC2)C(c2ccccc2)(c2ccccc2)C1=O (configuration not stated)
inactive: Potency [1] | Potency [2] | Potency [3] | Potency [4]

CC[N+](CC)(CC)CCOc1cccc(OCC[N+](CC)(CC)CC)c1OCC[N+](CC)(CC)CC
inactive: Potency [1] | Potency [2] | Potency [3] | Potency [4]

Cc1c[nH]c2ccccc12
inactive: Potency [1] | Potency [2] | Potency [3] | Potency [4]

O=C(O)c1cc(=O)c2ccccc2o1
inactive: Potency [1] | Potency [2] | Potency [3] | Potency [4]

Cc1onc(-c2c(Cl)cccc2Cl)c1C(=O)Cl
inactive: Potency [1] | Potency [2] | Potency [3] | Potency [4]

COc1cc(/C=C/C(N)=O)cc(OC)c1OC
inactive: Potency [1] | Potency [2] | Potency [3] | Potency [4]

O=C(/C=C/c1ccccc1)OCc1ccccc1
inactive: Potency [1] | Potency [2] | Potency [3] | Potency [4]

COc1ccc2cccc(CCNC(C)=O)c2c1
inactive: Potency [1] | Potency [2] | Potency [3] | Potency [4]

O=S(=O)(O)c1cc(I)c(O)c2ncccc12
inactive: Potency [1] | Potency [2] | Potency [3] | Potency [4]

O=c1[nH]c(=O)n([C@H]2C[C@H](O)[C@@H](CO)O2)cc1I
inactive: Potency [1] | Potency [2] | Potency [3] | Potency [4]

NCCc1ccn[nH]1
inactive: Potency [1] | Potency [2] | Potency [3] | Potency [4]

NS(=O)(=O)c1cc(C2(O)NC(=O)c3ccccc32)ccc1Cl (configuration not stated)
inactive: Potency [1] | Potency [2] | Potency [3] | Potency [4]

CCCCCCCCCCOc1cc2c(=O)c(C(=O)OCC)c[nH]c2cc1OCC
inactive: activity change, negative = inhibition [1] -8.32% [at 5.82 µM] | activity change, negative = reduced viability [2] 1.68% [at 5.82 µM] | activity change, negative = lower viability [3] 5.24% [at 5.82 µM] | activity change, negative = inhibition [4] 13.4% [at 5.82 µM]

CCC(C)(CN(C)C)OC(=O)c1ccccc1 (configuration not stated)
inactive: Potency [1] | Potency [2] | Potency [3] | Potency [4]

C=CCn1c(=O)n([C@@H]2O[C@H](CO)[C@@H](O)[C@H]2O)c2nc(N)[nH]c(=O)c21
inactive: Potency [1] | Potency [2] | Potency [3] | Potency [4]

NC(N)=Nc1nc(CSCC/C(N)=N/S(N)(=O)=O)cs1
inactive: Potency [1] | Potency [2] | Potency [3] | Potency [4]

c1ccc(-c2nc[nH]c2-c2ccccc2)cc1
inactive: Potency [1] | Potency [2] | Potency [3] | Potency [4]

Clc1ccc2nsnc2c1NC1=NCCN1
inactive: Potency [1] | Potency [2] | Potency [3] | Potency [4]

CCOC(=O)[C@H](CCc1ccccc1)N[C@@H](C)C(=O)N1[C@H](C(=O)O)C[C@H]2CCCC[C@@H]21
inactive: Potency [1] | Potency [2] | Potency [3] | Potency [4]

CN(C)CCc1c[nH]c2ccc(Cn3cncn3)cc12
inactive: Potency [1] | Potency [2] | Potency [3] | Potency [4]

C[C@@H](CN1CC(=O)NC(=O)C1)N1CC(=O)NC(=O)C1
inactive: Potency [1] | Potency [2] | Potency [3] | Potency [4]

S=P(N1CC1)(N1CC1)N1CC1
inactive: Potency [1] | Potency [2] | Potency [3] | Potency [4]

OC[C@H]1O[C@H](O[C@]2(CCl)O[C@H](CCl)[C@@H](O)[C@@H]2O)[C@H](O)[C@@H](O)[C@H]1Cl
inactive: Potency [1] | Potency [2] | Potency [3] | Potency [4]

CC(=O)Nc1ccc(S(=O)(=O)Nc2cc(C)on2)cc1
inactive: Potency [1] | Potency [2] | Potency [3] | Potency [4]

CCCCCCCCCCCCCCCCCCN(C)C
inactive: Potency [1] | Potency [2] | Potency [3] | Potency [4]

c1ccc2c(CC3=NCCN3)cccc2c1
inactive: Potency [1] | Potency [2] | Potency [3] | Potency [4]

O=P(O)(O)C(O)(Cn1ccnc1)P(=O)(O)O
inactive: Potency [1] | Potency [2] | Potency [3] | Potency [4]

CO/N=C(/C(=O)N[C@@H]1C(=O)N2C(C(=O)OCOC(=O)C(C)(C)C)=C(C)CS[C@H]12)c1csc(N)n1
inactive: Potency [1] | Potency [2] | Potency [3] | Potency [4]

COc1ccc(C(=O)c2ccccc2)c(O)c1
inactive: Potency [1] | Potency [2] | Potency [3] | Potency [4]

Clc1cccc(Cl)c1NC1=NCCN1
inactive: Potency [1] | Potency [2] | Potency [3] | Potency [4]

Cc1cc(C(C#N)c2ccc(Cl)cc2)c(Cl)cc1NC(=O)c1cc(I)cc(I)c1O (configuration not stated)
inactive: Potency [1] | Potency [2] | Potency [3] | Potency [4]

NCCCC[C@H](N[C@@H](CCc1ccccc1)C(=O)O)C(=O)N1CCC[C@H]1C(=O)O
inactive: Potency [1] | Potency [2] | Potency [3] | Potency [4]

CN1C(C)(C)CCCC1(C)C
inactive: Potency [1] | Potency [2] | Potency [3] | Potency [4]

COc1ccc(-c2cc(=O)c3c(O)cc(O[C@@H]4O[C@H](CO[C@@H]5O[C@@H](C)[C@H](O)[C@@H](O)[C@H]5O)[C@@H](O)[C@H](O)[C@H]4O)cc3o2)cc1O
inactive: Potency [1] | Potency [2] | Potency [3] | Potency [4]

NC(=O)NS(=O)(=O)c1ccc(N)cc1
inactive: Potency [1] | Potency [2] | Potency [3] | Potency [4]

CC(=O)O[C@@H]1C(=O)O[C@@H]2[C@H]1OC(=O)[C@@H]2OC(C)=O
inactive: Potency [1] | Potency [2] | Potency [3] | Potency [4]

CC(C)(C)NCC(O)COc1ccc(NC(=O)NC2CCCCC2)cc1 (configuration not stated)
inactive: Potency [1] | Potency [2] | Potency [3] | Potency [4]

Cc1nc(-c2ccc(Cl)cc2)oc1COC(C)(C)C(=O)O
inactive: Potency [1] | Potency [2] | Potency [3] | Potency [4]

CCCCCCCCCCC[C@@H](C[C@@H]1OC(=O)[C@H]1CCCCCC)OC(=O)[C@H](CC(C)C)NC=O
inactive: Potency [1] | Potency [2] | Potency [3] | Potency [4]

CCCCCCCCCCCCCCCCOP(=O)([O-])OCC[N+](C)(C)C
inactive: Potency [1] | Potency [2] | Potency [3] | Potency [4]

O=C(O)Cn1cnnn1
inactive: Potency [1] | Potency [2] | Potency [3] | Potency [4]

CC(=O)SCC(CC(=O)c1ccc(C)cc1)C(=O)O (configuration not stated)
inactive: Potency [1] | Potency [2] | Potency [3] | Potency [4]

C/C(=C(\CCO)SS/C(CCO)=C(\C)N(C=O)Cc1cnc(C)nc1N)N(C=O)Cc1cnc(C)nc1N
inactive: Potency [1] | Potency [2] | Potency [3] | Potency [4]
